Records with an inconclusive call do not appear. Values without a mark were called inactive. The source made the active and inactive calls. Calls follow the shape of the dose curve; as a rule, active = well fitted cell-killing curve with a large enough effect; inconclusive = small, poorly fitted or top-dose-only effect, or effect the other way; inactive = no such curve, though single readings can be large or run the other way.
Key:
[1] = Quantitative High-Throughput drug screen in 47 multiple myeloma cell lines against the NCATS MIPE library collection: MM1R_ATCC cell viability assay (AID 1918981); also: nearly all actives have a fitted effect of over 35% in size
In short: (§1)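 Readout: median RLU from CellTiter-Glo after 5 min at room temperature. Preceding step was 48 h drug treatment of 500 cells/well at 37 °C, 5% CO2, with DMSO-only and media-only control wells.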

[2] = Quantitative High-Throughput drug screen in 47 multiple myeloma cell lines against the NCATS MIPE library collection: KMS28PE_JCRB cell viability assay (AID 1918983); also: nearly all actives have a fitted effect of over 35% in size
In short: as §1

[3] = Quantitative High-Throughput drug screen in 47 multiple myeloma cell lines against the NCATS MIPE library collection: L363_DSMZ cell viability assay (AID 1918984); conditions: L363 myeloma viability, CellTiter-Glo ATP luminescence, 48 h; viability (% of control): at 45.8 µM (top of the series); also: nearly all actives have a fitted effect of over 40% in size
In short: as §1

[4] = Quantitative High-Throughput drug screen in 47 multiple myeloma cell lines against the NCATS MIPE library collection: KMS34_JCRB cell viability assay (AID 1918985); also: nearly all actives have a fitted effect of over 40% in size
In short: as §1

[5] = Quantitative High-Throughput drug screen in 47 multiple myeloma cell lines against the NCATS MIPE library collection: OCIMY7_PLB cell viability assay (AID 1918987); conditions: OCI-MY7 myeloma viability, CellTiter-Glo ATP, 48 h; viability (% of DMSO): at 45.8 µM (top of the series); also: nearly all actives have a fitted effect of over 65% in size
In short: as §1

[6] = Quantitative High-Throughput drug screen in 47 multiple myeloma cell lines against the NCATS MIPE library collection: OCIMY5_PLB cell viability assay (AID 1918988); also: nearly all actives have a fitted effect of over 65% in size
In short: as §1

[7] = Quantitative High-Throughput drug screen in 47 multiple myeloma cell lines against the NCATS MIPE library collection: OPM1_PLB cell viability assay (AID 1918989); also: nearly all actives have a fitted effect of over 40% in size
In short: as §1

[8] = Quantitative High-Throughput drug screen in 47 multiple myeloma cell lines against the NCATS MIPE library collection: SKMM1_PLB cell viability assay (AID 1919863); conditions: SKMM1 myeloma viability, CellTiter-Glo ATP, 48 h; viability: hits give low values; also: nearly all actives have a fitted effect of over 35% in size
In short: as §1

[9] = Quantitative High-Throughput drug screen in 47 multiple myeloma cell lines against the NCATS MIPE library collection: U266_ATCC cell viability assay (AID 1919864); also: nearly all actives have a fitted effect of over 35% in size
In short: as §1

[10] = Quantitative High-Throughput drug screen in 47 multiple myeloma cell lines against the NCATS MIPE library collection: XG6_PLB cell viability assay (AID 1919865); also: nearly all actives have a fitted effect of over 40% in size
In short: as §1

[11] = Quantitative High-Throughput drug screen in 47 multiple myeloma cell lines against the NCATS MIPE library collection: XG1_PLB cell viability assay (AID 1919866); also: nearly all actives have a fitted effect of over 35% in size
In short: as §1

[12] = Quantitative High-Throughput drug screen in 47 multiple myeloma cell lines against the NCATS MIPE library collection: VP6_DJ cell viability assay (AID 1919867); also: nearly all actives have a fitted effect of over 40% in size
In short: as §1

[13] = Quantitative High-Throughput drug screen in 47 multiple myeloma cell lines against the NCATS MIPE library collection: UTMC2_PLB cell viability assay (AID 1919868); conditions: CellTiter-Glo ATP luminescence, 48 h; viability (% of DMSO control): at 45.8 µM (top of the series); also: nearly all actives have a fitted effect of over 55% in size
In short: as §1

[14] = Quantitative High-Throughput drug screen in 47 multiple myeloma cell lines against the NCATS MIPE library collection: PE2_PLB cell viability assay (AID 1919869); also: nearly all actives have a fitted effect of over 35% in size
In short: as §1

[15] = Quantitative High-Throughput drug screen in 47 multiple myeloma cell lines against the NCATS MIPE library collection: PCM6_Riken cell viability assay (AID 1919870); also: nearly all actives have a fitted effect of over 30% in size
In short: as §1

[16] = Quantitative High-Throughput drug screen in 47 multiple myeloma cell lines against the NCATS MIPE library collection: RPMI8226_ATCC cell viability assay (AID 1919871); also: nearly all actives have a fitted effect of over 30% in size
In short: as §1

[17] = Quantitative High-Throughput drug screen in 47 multiple myeloma cell lines against the NCATS MIPE library collection: OPM2_DSMZ cell viability assay (AID 1919872); also: nearly all actives have a fitted effect of over 30% in size
In short: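 Myeloma cell lines, 500 cells per well, exposed to MIPE 4.0 library compounds for 48 h at 37C, 5% CO2. Viability from ATP by CellTiter-Glo luminescence; normalised to DMSO (100%) and media-only (0%) wells.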

[18] = Quantitative High-Throughput drug screen in 47 multiple myeloma cell lines against the NCATS MIPE library collection: KMS28BM_JCRB cell viability assay (AID 1919874); also: nearly all actives have a fitted effect of over 35% in size
In short: as §1

[19] = Quantitative High-Throughput drug screen in 47 multiple myeloma cell lines against the NCATS MIPE library collection: LP1_DSMZ cell viability assay (AID 1918982); also: nearly all actives have a fitted effect of over 35% in size
In short: as §1

[20] = Quantitative High-Throughput drug screen in 47 multiple myeloma cell lines against the NCATS MIPE library collection: KMS11_JCRBsus cell viability assay (AID 1919873); also: nearly all actives have a fitted effect of over 50% in size
In short: as §1
Potency is read from the fitted curve at half-maximal effect.

| SMILES | Potency [1] | Potency [2] | Potency [3] | Potency [4] | Potency [5] | Potency [6] | Potency [7] | Potency [8] | Potency [9] | Potency [10] | Potency [11] | Potency [12] | Potency [13] | Potency [14] | Potency [15] | Potency [16] | Potency [17] | Potency [18] | Potency [19] | Potency [20] |
| --- | --- | --- | --- | --- | --- | --- | --- | --- | --- | --- | --- | --- | --- | --- | --- | --- | --- | --- | --- | --- |
| NC1(C(=O)N[C@@H](CCO)c2ccc(Cl)cc2)CCN(c2ncnc3[nH]ccc23)CC1 | 0.148 µM (active) | 0.372 µM (active) | 0.235 µM (active) | 8.33 µM (active) | 3.72 µM (active) | 5.26 µM (active) | 1.48 µM (active) | 5.9 µM (active) | 13.2 µM (active) | 20.9 µM (active) | 4.18 µM (active) | 0.235 µM (active) | 0.235 µM (active) | 5.9 µM (active) | 5.26 µM (active) | 6.62 µM (active) | 13.2 µM (active) | 0.372 µM (active) | – | – |
| COc1ccc2c(c1)c(C1=C(c3c[nH]c4ccccc34)C(=O)NC1=O)cn2CCCN(C)C | 23.5 µM (active) | – | 13.2 µM (active) | 14.8 µM (active) | – | 37.2 µM (active) | 23.5 µM (active) | – | – | – | – | 20.9 µM (active) | – | – | 23.5 µM (active) | – | – | – | inactive | 23.5 µM (active) |
| O=C(c1ccc(C(=O)N2CCC(N3CCCC3)CC2)c(Nc2ccccc2)c1)N1CCC(N2CCCC2)CC1 | inactive | – | inactive | – | – | – | inactive | – | inactive | inactive | inactive | – | inactive | inactive | – | inactive | – | – | inactive | inactive |
| CCOC(=O)[C@H]1O[C@H]1C(=O)N[C@@H](CC(C)C)C(=O)NCCC(C)C | inactive | – | – | – | inactive | 29.6 µM (active) | – | – | – | – | inactive | – | – | inactive | 5.9 µM (active) | – | inactive | inactive | inactive | inactive |
| CC(C)CNc1ccnc(NCc2csc(-c3ccccc3)n2)n1 | 18.7 µM (active) | – | 1.87 µM (active) | – | 16.6 µM (active) | 14.8 µM (active) | 11.8 µM (active) | – | 20.9 µM (active) | 16.6 µM (active) | 16.6 µM (active) | 5.26 µM (active) | 10.5 µM (active) | 18.7 µM (active) | 14.8 µM (active) | – | – | 16.6 µM (active) | 11.8 µM (active) | 13.2 µM (active) |
| Cn1cc(-c2ccc3nnc(Sc4ccc5ncccc5c4)n3n2)cn1 | 23.5 µM (active) | – | – | – | – | 13.2 µM (active) | inactive | – | – | 26.4 µM (active) | 26.4 µM (active) | 18.7 µM (active) | – | – | – | – | inactive | inactive | 0.001 µM (active) | inactive |
| COc1cc([C@H]2Oc3cc([C@H]4Oc5cc(O)cc(O)c5C(=O)[C@H]4O)ccc3O[C@H]2CO)ccc1O | 23.5 µM (active) | 20.9 µM (active) | inactive | 20.9 µM (active) | 8.33 µM (active) | 10.5 µM (active) | 14.8 µM (active) | 23.5 µM (active) | – | 14.8 µM (active) | 16.6 µM (active) | 11.8 µM (active) | – | – | – | – | – | 10.5 µM (active) | – | 7.43 µM (active) |
| N#CC(c1ccnc(NCCc2cccnc2)n1)c1nc2ccccc2s1 (stereo unspecified) | 18.7 µM (active) | – | 4.69 µM (active) | 14.8 µM (active) | 2.96 µM (active) | 13.2 µM (active) | – | – | – | 5.9 µM (active) | 10.5 µM (active) | 10.5 µM (active) | 16.6 µM (active) | 5.26 µM (active) | 5.9 µM (active) | – | 26.4 µM (active) | 26.4 µM (active) | 18.7 µM (active) | 11.8 µM (active) |
| COc1cc2ncn(-c3cc(OCc4ccccc4S(C)(=O)=O)c(C#N)s3)c2cc1OC | inactive | – | – | inactive | – | – | inactive | – | – | – | – | – | – | 1.05 µM (active) | inactive | inactive | inactive | – | inactive | – |
| COc1c(C)cnc(Cn2cnc3c(Cl)nc(N)nc32)c1C | 0.235 µM (active) | 0.235 µM (active) | 0.0372 µM (active) | 0.105 µM (active) | 0.0418 µM (active) | 0.0935 µM (active) | 0.148 µM (active) | – | 0.166 µM (active) | – | 0.118 µM (active) | 0.148 µM (active) | – | 0.235 µM (active) | – | – | 0.187 µM (active) | – | – | 0.0662 µM (active) |
| N#CC(=C1Nc2ccccc2S1)c1ccnc(OCc2ccc(CN3CCOCC3)cc2)n1 | 14.8 µM (active) | – | 0.0372 µM (active) | 18.7 µM (active) | – | 8.33 µM (active) | 16.6 µM (active) | – | 5.26 µM (active) | 1.18 µM (active) | 1.18 µM (active) | – | – | 5.26 µM (active) | – | 20.9 µM (active) | – | – | 20.9 µM (active) | 1.05 µM (active) |
| OC[C@H]1O[C@@H](OCCc2ccc(O)cc2)[C@H](O)[C@@H](O)[C@H]1O | inactive | – | inactive | – | – | – | 29.6 µM (active) | – | 20.9 µM (active) | 5.9 µM (active) | – | 0.662 µM (active) | – | inactive | inactive | inactive | inactive | – | inactive | inactive |

Source: PubChem BioAssay (NCATS)
